Results taken from the supplement of paper PMC10681739.

Assays:
ETS1 [1] = target: T1, ETS1 (UniProt P14921); test: ETS1 binding intensity (PBM fluorescence), ETS1 alone (arbitrary fluorescence units); higher = stronger binding; settings: ETS1 concentration 1 nM; RUNX1 concentration 0 nM
T1 sequence: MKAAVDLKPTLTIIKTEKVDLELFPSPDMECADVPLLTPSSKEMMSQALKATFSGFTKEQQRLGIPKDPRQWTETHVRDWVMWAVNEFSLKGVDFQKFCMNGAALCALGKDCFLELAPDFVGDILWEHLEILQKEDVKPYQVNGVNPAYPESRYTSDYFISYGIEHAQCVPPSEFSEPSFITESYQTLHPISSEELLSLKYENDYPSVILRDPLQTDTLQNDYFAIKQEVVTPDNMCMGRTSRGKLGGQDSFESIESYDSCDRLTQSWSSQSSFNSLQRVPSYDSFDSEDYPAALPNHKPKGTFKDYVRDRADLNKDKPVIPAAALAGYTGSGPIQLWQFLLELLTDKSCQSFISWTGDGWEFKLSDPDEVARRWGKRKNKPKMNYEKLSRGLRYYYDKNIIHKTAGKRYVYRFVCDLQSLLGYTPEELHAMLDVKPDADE

RUNX1 [2] = target: RUNX1 (UniProt Q01196); test: RUNX1 binding intensity (PBM fluorescence), RUNX1 alone (arbitrary fluorescence units); higher = stronger binding; settings: RUNX1 concentration 2 nM; ETS1 concentration 0 nM
Experimental: (§1)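 Cooperative gcPBM on 36-bp genomic probes with neighbouring ETS1 and RUNX1 sites. Recombinant human RUNX1 (2 nM) was incubated alone or with ETS1 (25 nM) and detected with anti-RUNX1 antibody plus Alexa488 secondary. Values are medians over 4 replicate spots; the RUNX1+ETS1 data were normalised to the RUNX1-only data. The probes sit in constant array flanks that are not printed.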

ETS1 [3] = target: T1, ETS1; test: ETS1 binding intensity (PBM fluorescence) in presence of RUNX1, normalised to ETS1-only experiment (arbitrary fluorescence units); higher = stronger binding; settings: ETS1 concentration 1 nM; RUNX1 concentration 25 nM
RUNX1 [4] = target: RUNX1 (UniProt Q01196); test: RUNX1 binding intensity (PBM fluorescence) in presence of ETS1, normalised to RUNX1-only experiment (arbitrary fluorescence units); higher = stronger binding; settings: RUNX1 concentration 2 nM; ETS1 concentration 25 nM
Experimental: as §1
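Wherever RUNX1 binding intensity (PBM fluorescence) in presence of ETS1, normalised to RUNX1-only experiment is given: Full-length recombinant human ETS1 or RUNX1 bound to double-stranded 36-bp genomic probes on microarrays, detected by protein-specific primary antibody and Alexa488 secondary, spot fluorescence as median of four replicate spots.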
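Wherever RUNX1 binding intensity (PBM fluorescence), RUNX1 alone is given: Full-length recombinant human RUNX1 bound to double-stranded 36-bp genomic probes on a high-density microarray, scored as Alexa488 fluorescence per spot via anti-RUNX1 antibody, median of four replicate spots.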

Chain of RUNX1 (Q01196 whole entry): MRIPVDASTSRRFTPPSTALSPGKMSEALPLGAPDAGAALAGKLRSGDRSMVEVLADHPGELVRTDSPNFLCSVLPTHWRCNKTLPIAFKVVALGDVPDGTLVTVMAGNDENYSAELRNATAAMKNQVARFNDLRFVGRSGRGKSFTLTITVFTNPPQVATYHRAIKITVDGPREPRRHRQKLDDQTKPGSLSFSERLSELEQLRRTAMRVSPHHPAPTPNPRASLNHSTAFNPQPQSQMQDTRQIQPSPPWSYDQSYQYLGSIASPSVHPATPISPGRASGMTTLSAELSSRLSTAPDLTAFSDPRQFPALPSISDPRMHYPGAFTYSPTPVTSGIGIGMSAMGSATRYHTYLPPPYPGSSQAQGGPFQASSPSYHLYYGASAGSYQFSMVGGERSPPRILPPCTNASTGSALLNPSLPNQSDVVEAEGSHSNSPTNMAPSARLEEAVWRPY

Sequence	ETS1 binding intensity (ETS1 [1])	RUNX1 binding intensity (RUNX1 [2])	ETS1 binding intensity (ETS1 [3])	RUNX1 binding intensity (RUNX1 [4])
GGGGAACGGAAGCTGCTGTCGTTACTGGCGGTTGTA	1510	767	1320	929
GTTCCTTTGAAAGCAGGATGTGGTTTGCCCCAGCTT	5390	881	29200	3730
TGGACGTAACACTCAGGAAGTGGTCAACCTTGCTGC	2630	820	5810	1340
GGATTAGAACTGCTTCCTCCTGTGGTTTACCAGAAA	417	923	595	1840
AGGCAGCACAGGAAGTTATAACCACATGTACACTTG	3790	781	11900	1960
ACAGACCAGGGGATTTCCTGTGGGTGGAGTCCTCAG	859	676	771	1500
GGCCAGGCAGGAAGTCCCGCGCCACAAGCGGCCGTC	3050	758	3300	1230
CCTTCCTTCCGGGGTCGGCCCCGCCCGCAAGCGCCG	441	1180	467	3960
CATTTACAGAAAAGGAAACCGCAAGTTTGAGCAAGT	976	25200	2150	30700
CTAACAGCAGGAAGTGCTTGGTGGTTTAGCACCTCA	2990	664	7150	1180
TGGTGGCTATTTCCTCTCCCGCTGTGGTCCCTGGAG	563	728	535	1470
CCGCGCCGCTTCCTCCAGACACCGCAAGGGGGTGCT	325	893	446	1660
TAAGGATGTGTGGCTTCCAGATCAAAAACCGCAAAA	516	7590	3920	10600
CCCACCCGGAAATGAGCCAACAGTGGTTTCGCCCCG	1590	782	2010	1380
TCCCCACATCCTTTAAAACGATGAGATAACCACATG	398	1000	636	2960
GCTTGCTCCCACAGGAAACCGCAGGCTTCGGGCACA	3190	7370	9810	12000
GGGGCCTCTGCTACTTCCTAGACCGCAAAATGGAGA	413	5260	1570	6150
GCTGCCACTTCCCTTGCTTATTTCATGTGGTTTGGA	552	1230	794	1980
TACAGGAACTTCCTGCGCGGCTGCTGTGGTTGCGAG	794	684	1350	1680
GAAGCCAGGAAATGGTGCGTGTGCGGGGCCGGGCGC	982	663	1010	935

Sequence	ETS1 binding intensity (ETS1 [1])	RUNX1 binding intensity (RUNX1 [2])	ETS1 binding intensity (ETS1 [3])	RUNX1 binding intensity (RUNX1 [4])
ATTTCCATTTCCGGACTCTTCTCCTGCCCGCAGGGC	2270	1220	3560	3660
GGCGGCTTCCGGGATCTGCCTGGCGGTTGCTTTGTC	568	729	525	2140
GCGGGGCGCAGGAAGCGGGGCGAAACCACTGTTGGC	1040	753	1550	1010
TGACATGGCTTCCGCCTTGGGCTTTGTGGTCTCCCA	513	890	1150	1760
AGAAGCTGCACCCGGAAATGAAACCACCAGGACCTC	4630	887	9310	1380
GAAGAGAAAGGAAACGGCTCGCGGTTTCTGGGGTTC	822	738	3150	1280
GATACCCAGCCAGCGGAAGTGCGGTTAACTGCCCGA	4460	4990	18400	11100
ACCTCAGGTACCGGAAGACCACAATTCCCAGGAGTC	2950	965	4740	1740
CCTCACCCAGGAAGTGGCTGCGGCTGTCTCAGGGTT	2450	770	3340	1440
CCACTGCTTCCGCCTTCTCTGCTGGCTGCGGGGAGC	545	904	516	2210
TCCTGTAGTTTCCGGCTGAAGTGGTAAGGTTTTTGA	845	925	852	1750
GAGGCGACCCACATCCGCTGTGCGGGGGCAACTGCA	957	729	1270	6600
AGGTTAATACCCGGAACTACCACAACCGTCTTCCCT	772	1020	862	985
CGGAGGCGGCCGGAAGTAGCGCTGCGGTTGGCAGCT	16800	937	64100	6060
TGTAAGTCACTTCCTGTCGTGGTCAGGTCTCCTCTC	8260	873	7730	2370
GCCCCGGAAGTGGCCCGGCTGTTGGCCGCAGCGGGA	2810	667	3480	1710
CGCCGGATGCATAAAAGACTGGCTGCGGTGGCTCAG	604	724	1300	973
GCAGAACCAGAAACAGGATGTGGGTTCCCCTTTAAG	7390	826	18900	4550
GAAAGACAGGATGTGGGATAGATCTCAACCACCTTT	2590	817	4970	4740
TAGCATGTGAGCTTCCTGTGGGTTTGTGCAGCCCCA	616	708	654	1440
